# PGE2 EP2 inh – blocks the human prostaglandin E2 receptor EP2; C6 glioma cells expressing human EP2, cAMP TR-FRET; cells stimulated with saturating PGE2; 260,000 tested, 0.52% active; inhibition, % at 25 µM; AID 1422;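 active = percent inhibition above 40 after rounding to a whole number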;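 also: rat C6 glioma host cells with rolipram phosphodiesterase inhibitor present; the protocol text gives 20 µM as final concentration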
# EP2 mod – modulators of human EP2 prostaglandin E2 receptor. P43116. EP2-expressing cells, cAMP HTRF FRET, PGE2 co-stimulation. induction, % at 25 µM. 260,000 tested, 0.83% active. AID 940;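 active = compounds whose cAMP rise, as percent of the full-agonist control response, exceeds 60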;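 also: rat C6 glioma line stably carrying human EP2 under a CMV promoter; the protocol text gives 20 µM as final concentration; 100% = response of wells given 1 µM PGE2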
# CHT block – human CHT choline transport inhibition. 310,000 tested, 0.86% active. CHT-expressing cells, membrane potential dye, choline response; hits give low values. B-score at 10 µM. Q9GZV3;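 active = B-score over 3 SD under the library average, and starting fluorescence ratio not unusually high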;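 also: choline stimulus applied at its EC90 after an EC20 pre-addition; B-score computed on integrated fluorescence ratio after choline addition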
# Target sequence (Q9GZV3 whole entry, looked up): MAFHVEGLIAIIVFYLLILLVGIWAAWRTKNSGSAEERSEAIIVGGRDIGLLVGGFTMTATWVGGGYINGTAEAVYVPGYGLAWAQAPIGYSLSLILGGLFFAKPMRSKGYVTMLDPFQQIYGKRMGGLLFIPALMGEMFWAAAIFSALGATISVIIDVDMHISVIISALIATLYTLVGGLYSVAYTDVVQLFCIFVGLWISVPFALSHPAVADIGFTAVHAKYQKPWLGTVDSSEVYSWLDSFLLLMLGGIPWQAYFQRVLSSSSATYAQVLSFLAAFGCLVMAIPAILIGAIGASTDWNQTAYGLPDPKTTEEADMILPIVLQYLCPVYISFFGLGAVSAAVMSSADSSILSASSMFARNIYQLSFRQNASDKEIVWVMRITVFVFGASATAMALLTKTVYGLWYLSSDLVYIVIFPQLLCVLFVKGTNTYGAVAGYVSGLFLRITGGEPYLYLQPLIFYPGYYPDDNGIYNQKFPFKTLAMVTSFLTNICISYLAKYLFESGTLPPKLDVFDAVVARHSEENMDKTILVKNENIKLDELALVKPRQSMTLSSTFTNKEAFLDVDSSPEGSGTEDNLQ
# CHT allo act – allosterically activates the human high affinity choline transporter; 310,000 tested, 0.49% active; CHT-expressing cells, membrane potential dye, choline EC20; hits give high values; LV-AA mutant CHT in HEK293 cells; Q9GZV3; B-score at 10 µM; AID 488977;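 active = initial fluorescence not abnormally high and integrated response B-score, plate-corrected, over 3 SD above library mean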
# CHT inh conf – human CHT inhibition, confirmatory screen; 2,400 tested, 70% active; shares compounds with CHT block; CHT-expressing cells, choline membrane potential dye; LV-to-AA substituted CHT, HEK293 cells; CHT activity remaining % of control (hits give low values), % at 10 µM;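 active = choline transporter activity left, mean of duplicates at 10 µM, below buffer-only control mean minus 3 SD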;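 also: depolarization triggered by choline at its EC90 following an EC20 pre-addition; 0% = hemicholinium-3 full block and 100% = buffer-only control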
# HEK293 CHT ctr – CHT inhibitor counter-screen hit in parental HEK293 cells; membrane potential dye, choline response; active = decrease or increase beyond buffer ±3SD; 2,400 tested, 4% active; shares compounds with CHT block; membrane potential ratio readout (active if shifted either direction beyond buffer ±3SD; no single direction) at 10 µM;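 also: parental cells lack the transporter so any hit is non-specific; ratio is peak minus trough fluorescence over baseline after EC90 choline challenge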
# * = called active by the depositor; i = inactive; x = not tested or not shown. Sampled rows, rich in hits. Any-hit rate of the full collection: about 2.1%.
SMILES,PGE2 EP2 inh,EP2 mod,CHT block,CHT allo act,CHT inh conf,HEK293 CHT ctr
O=C(Cn1nc(-c2ccccc2)ccc1=O)NCc1ccc(F)cc1,5,-30,-6.3*,i,49%*,i
Cc1ccc(CSc2nnc(-c3ccc(NS(=O)(=O)c4ccccc4)cc3)o2)cc1,2,-6,i,i,x,x
Cc1ccc(C(=O)CSc2nc3cc4c(cc3cc2C)OCO4)cc1,7,-23,x,x,x,x
CCN1CCN(C(c2cc3cccc(C)c3[nH]c2=O)c2nnnn2C(C)(C)C)CC1 (stereo unspecified),14,-50,x,x,x,x
COc1cccc(/C=C/C(=O)c2cccc([N+](=O)[O-])c2)c1,12,3,i,i,x,x
O=C(O)CCNC1C=CS(=O)(=O)C1 (stereo unspecified),8,-21,-6.2*,i,i,i
CCC(C(=O)Nc1nc(C)c(C(=O)OC)s1)c1ccccc1 (stereo unspecified),1,38,i,i,x,x
O=C(O)c1ccc(C(=O)C(=O)c2ccccc2)cc1,1,11,i,i,x,x
CN1CCN(c2ccccc2NC(=O)c2ccc(N3CCCCC3)c([N+](=O)[O-])c2)CC1,8,-8,i,i,x,x
CC(C)(C)c1cc(C(=O)N/N=C/c2ccccc2O)n(-c2ccccc2)n1,8,0,i,i,x,x
CN1CCN(C(=O)c2ccc(CSc3nc4ccncc4n3Cc3ccc(F)cc3)cc2)CC1,8,12,i,i,x,x
CCOc1ccc(/C=C2\SC(=S)N(NS(=O)(=O)c3ccc(C)cc3)C2=O)cc1OC,15,-42,-6.1*,i,60%*,i
O=C(CSc1ncnc2scc(-c3ccccc3)c12)NC1CCS(=O)(=O)C1 (stereo unspecified),8,0,-6.2*,i,i,i
COCCNc1c2c(nc3c(-c4ccccc4)c(C)nn13)CCCC2,4,3,-9*,i,66%*,i
CSC(SC)=C(C#N)C(=O)c1ccccc1,48*,-38,-5*,i,37%*,i
Cc1cnc(C)c(N2CCN(Cc3nc(-c4cccc(F)c4F)oc3C)CC2)n1,10,-38,-7.2*,i,29%*,i
CC(C)(C)c1nc2cc(Cl)c([N+](=O)[O-])cc2o1,11,3,-14*,i,i,i
CCOc1ccc(-n2nnnc2SCC(=O)Nc2ccccc2Cl)cc1,13,-79,x,x,x,x
O=C(CSc1nnc(-c2ccco2)n1Cc1ccco1)NCc1ccccc1,12,22,-5.1*,i,i,i
C=CCN(CC=C)S(=O)(=O)c1ccc2nc(NC(=O)C3CCCO3)sc2c1 (stereo unspecified),7,22,-5*,i,58%*,i
OC(CN1CCC(O)(c2ccccc2F)CC1)c1ccc2c(c1)CCCC2 (stereo unspecified),12,-67,x,x,x,x
CCOc1ccc2[nH]c(C(=O)Nc3ccc4c(c3)CC(C)N4C(C)=O)c(C)c2c1 (stereo unspecified),13,-50,x,x,x,x
COc1ccc(OC)c(Nc2ccc(C(=O)O)cc2[N+](=O)[O-])c1,5,-20,-6.7*,i,i,i
COc1ccc(NC(=O)N(Cc2cc3cccc(C)c3[nH]c2=O)C2CCCCC2)cc1,19,-53,x,x,x,x
O=C1NC(=S)S/C1=C\c1coc2ccccc2c1=O,6,34,-8.4*,i,55%*,i
c1ccc(-c2csc3ncnc(-n4cnc5ccccc54)c23)cc1,15,30,i,i,x,x
O=C1CC(c2ccco2)CC(O)=C1C=Nc1ccccc1-c1ccccc1 (stereo unspecified),6,51,-5.6*,i,i,i
COCCCN=C1NN=C(c2cc(C)n(-c3ccccc3F)c2C)CS1,4,-5,-6.5*,i,33%*,i
Oc1c(Cl)cc(Cl)cc1C=Nc1ccc2c(c1)OCCO2,3,33,-5.1*,i,62%*,i
COc1ccccc1C(=O)NC(=S)NNC(=O)c1sc2ccccc2c1Cl,20,-2,-7*,i,58%*,i
